In a collection of fitness landscapes (doi:10.1126/science.1257360):
Over roughly 140,000 sequences, “enrichment ratio after two sorts for PhoP signalling” has its median near 0; the highest 2% begin near 11. The list comes from a sample in which the highest values are over-represented; it also holds similar and randomly drawn sequences.

B1: PhoQ; a variant is named by its letters at X, in order, P23837 (parent)
chain: MKKLLRLFFPLSLRVRFLLATAAVVLVLSLAYGMVALIGYSVSFDKTTFRLLRGESNLFYTLAKWENNKLHVELPENIDKQSPTMTLIYDENGQLLWAQRDVPWLMKMIQPDWLKSNGFHEIEADVNDTSLLLSGDHSIQQQLQEVREDDDDAEMTHSVAVNVYPATSRMPKLTIVVVDTIPVELKSSYMVWSWFIYVLSANLLLVIPLLWVAAWWSLRPIEALAKEVRELEEHNRELLNPATTRELTSLVRNLNRLLKSERERYDKYRTTLTDLTHSLKTPLXXLQXXLRSLRSEKMSVSDAEPVMLEQISRISQQIGYYLHRASMRGGTLLSRELHPVAPLLDNLTSALNKVYQRKGVNISLDISPEISFVGEQNDFVEVMGNVLDNACKYCLEFVEISARQTDEHLYIVVEDDGPGIPLSKREVIFDRGQRVDTLRPGQGVGLAVAREITEQYEGKIVAGESMLGGARMEVIFGRQHSAPKDE

Variants of: B1
Assay: enrichment ratio after two sorts for PhoP signalling (ratio (wild type AVST 3.29)); higher = more functional
Conditions: with PhoP (E. coli)

Variant | enrichment ratio
PYLQ | ≤ 0.25
FLFH | ≤ 0.25
RFWY | ≤ 0.25
LSFF | 0.737
MSSN | ≤ 0.25
RYDM | ≤ 0.25
PWRP | ≤ 0.25
AMPS | ≤ 0.25
NSCA | ≤ 0.25
SLVH | 2.06
TSCT | 18.9
FSCT | ≤ 0.25
SRVH | ≤ 0.25
TSCQ | 21.3
SEVH | 17.3
KSCA | ≤ 0.25
TSCA | 15.2
KSCT | ≤ 0.25
NSCQ | ≤ 0.25
KSCQ | ≤ 0.25
AGPW | ≤ 0.25
MEVW | ≤ 0.25
DAWH | ≤ 0.25
VVRK | ≤ 0.25
EQCP | ≤ 0.25
QPNQ | ≤ 0.25

Variant | enrichment ratio
MFMV | ≤ 0.25
FTNT | ≤ 0.25
TGEC | 1.95
SFRM | ≤ 0.25
FVEG | ≤ 0.25
FWMV | ≤ 0.25
MDAY | ≤ 0.25
NVLK | ≤ 0.25
MAQN | ≤ 0.25
MKAT | ≤ 0.25
MCAN | 22.5
MMWN | ≤ 0.25
MCWN | 16.1
FDAN | ≤ 0.25
MCAT | 4.13
MCDN | ≤ 0.25
MEAT | 17.9
MCNL | ≤ 0.25
MCVN | ≤ 0.25
MAAN | 14.7
DHKR | ≤ 0.25
LPWC | ≤ 0.25
DVVV | ≤ 0.25
VKNA | ≤ 0.25
RHPV | ≤ 0.25
YEDC | ≤ 0.25

Variant | enrichment ratio
MEIN | 11.2
MEAN | 32.4
MDIN | ≤ 0.25
QEAN | 2.7
TEAN | 29.6
MDNT | ≤ 0.25
MFAN | ≤ 0.25
TEIN | 5.99
MKAN | ≤ 0.25
NEIN | ≤ 0.25
MDLT | ≤ 0.25
MDAT | 25.1
IEYH | ≤ 0.25
FRYS | ≤ 0.25
FLVW | ≤ 0.25
QNFD | ≤ 0.25
GGAV | 23.8
NIAV | ≤ 0.25
TGAV | 17.1
GTAV | ≤ 0.25
TLKV | 48.4
RGAV | ≤ 0.25
SLAV | 9.05
NGAV | ≤ 0.25
TLAV | 11.9
KLAV | ≤ 0.25

Variant | enrichment ratio
LLKV | ≤ 0.25
KLKV | ≤ 0.25
FLFA | 0.339
HVFA | ≤ 0.25
EHCF | ≤ 0.25
FDAV | ≤ 0.25
ADAV | 5.88
TDAV | 11.6
ERLI | ≤ 0.25
VDMS | ≤ 0.25
SPSS | ≤ 0.25
SLSS | 6.86
SQSS | 11.6
NVSS | ≤ 0.25
TLSS | 12
KYSS | ≤ 0.25
PLSS | ≤ 0.25
SDSS | 0.569
VLSS | 0.29
SESS | 13.9
SRSS | ≤ 0.25
TVSS | 11.6
RKAE | ≤ 0.25
AYPP | ≤ 0.25
PNHN | ≤ 0.25
VSWN | ≤ 0.25

Variant | enrichment ratio
ESGC | ≤ 0.25
QYRN | ≤ 0.25
EVDI | ≤ 0.25
PGYQ | ≤ 0.25
TTSS | 15.9
KSSS | ≤ 0.25
KQSS | ≤ 0.25
YTSS | ≤ 0.25
TSSS | 14
FSSS | ≤ 0.25
HVKP | ≤ 0.25
MNYD | ≤ 0.25
VKMD | ≤ 0.25
ISKH | ≤ 0.25
KHQI | ≤ 0.25
HSYE | ≤ 0.25
AEVE | 7.98
AEVA | ≤ 0.25
AEKC | ≤ 0.25
AESS | 16.3
AETH | 0.824
AEVY | 6.64
AESQ | 4.68
AEVK | ≤ 0.25
AEVS | 16.2
AENK | ≤ 0.25

Variant | enrichment ratio
AETC | 36.7
AEVI | 17.5
QGNI | ≤ 0.25
WYRH | ≤ 0.25
EKKS | ≤ 0.25
RHGF | ≤ 0.25
REAM | ≤ 0.25
PMYC | ≤ 0.25
VLES | ≤ 0.25
QQHF | ≤ 0.25
GTWR | ≤ 0.25
KCDP | ≤ 0.25
VWMG | ≤ 0.25
AETA | 5.73
AIVF | 2.34
AEVG | 6.84
AETI | 16.8
NEVL | ≤ 0.25
AETD | ≤ 0.25
QEVF | ≤ 0.25
AEVC | 14.6
MEVL | 11.6
AEVF | 14.3
MAVL | 2.43
